From PubChem BioAssay (NCATS) come the findings set out here.

Results filed as inconclusive are left out. Unmarked numbers belong to inactive results. Activity calls are given as the source filed them.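 The calls were made as follows: active = dose-dependent loss of cell ATP signal giving a full or clear fitted curve, ranked by lower potency value; inconclusive = weak partial curve or response only at the top dose; inactive = no loss of viability signal.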 Some results are limits rather than exact numbers.
Potency is read from the fitted curve at half-maximal effect.

The nature of the test: Cell Viability - Jurkat (AID 426). The note with it: qHTS. An excerpt:
NIH Chemical Genomics Center [NCGC]
NIH Molecular Libraries Screening Centers Network [MLSCN]
National Institutes of Environmental Health Sciences [NIEHS]
National Toxicology Program [NTP]
We have developed a 1536-well cell-based assay for quantitative high throughput screening (qHTS) against a number of cell lines to determine in vitro cytotoxicity of small molecules. This particular assay uses the Jurkat cell line (Clone E6-1) which is derived from the human T cell leukemia.
NCGC Assay Protocol Summary:
The CellTiter-Glo luminescent cell viability assay (Promega) is a homogeneous method to measure the number of viable cells in culture. The end point readout of this assay is based on quantitation of intracellular ATP, an indicator of metabolic activity, using the luciferase reaction. Luciferase catalyzes the oxidation of beetle Luciferin to oxyluciferin and light in the presence of ATP. The luminescent signal is proportional to amount of ATP present.
Using the CellTiter-Glo luminescent cell viability assay, the amount of cellular ATP was measured in the Jurkat cell line with complete culture medium following compound treatment for 40 hours. The assay was performed in opaque white Kalypsys 1536-well plates. In the screen, tamoxifen and doxorubicin were used as positive controls. Library compounds were measured for their ability to cause acute toxicity in the cell line, as reflected by a decrease in intracellular ATP levels, in a concentration-dependent manner. […] AC50 values were determined from concentration-response data modeled with the standard Hill equation.
qHTS protocol for CellTiter Glo Jurkat cellular assay
[Step] [Parameter] [Value] [Description]
1. Reagent; 5 uL; 5000 Jurkat cells/well
3. Controls; 23 nL; Tamoxifen 0.34 uM to 100 uM & Doxorubicin 0.02 nM to 100 uM
4. Time; 40 hr; 37 °C incubation
5. Reagent; 5 uL; CellTiter Glo reagent
6. Time; 20 min; Room Temperature
7. Detection; Luminescence; Viewlux plate reader
Keywords: cell viability, cytotoxicity, Jurkat cell line, luminescence, NTPHTS, NTPHTS_NCGC, NIEHS, EPA, DSSTox, MLSMR, MLSCN, NIH Roadmap, qHTS, NCGC
For orientation: Quantitative high-throughput screening tests each substance at several concentrations.
In the case of `O=[N+]([O-])c1cc([N+](=O)[O-])c2ccc(S(=O)(=O)O)cc2c1O`, the Potency was > 92 µM. Turning to `Cc1cc(Nc2ccc(O)cc2)ccc1N`, the Potency was 7.82 µM (active). As for `c1ccc2c(c1)ccc1cc3c(ccc4ccccc43)cc12`, the figure is > 92 µM; as for `CC/C(=C(\c1ccccc1)c1ccc(OCCN(C)C)cc1)c1ccc(O)cc1`, 40.8 µM (active); as for `Oc1ccc2cc(SSc3ccc4cc(O)ccc4c3)ccc2c1`, 36.7 µM (active).

Regarding `Nc1ccc2cc3ccccc3cc2c1`, the Potency is > 92 µM. Take `Cc1cccc(O)c1C`: the Potency was > 92 µM.

On to `CNc1ccc(O)cc1`, for which the Potency is 2.14 µM (active).

For `c1ccc2c(c1)-c1cccc3c1c-2cc1ccccc13`, the Potency was > 92 µM. Take `CN(C)c1ccc(C2(c3ccc(N(C)C)cc3)OC(=O)c3cc(N(C)C)ccc32)cc1`: the Potency is > 92 µM. Take `CCCCCC/C(C=O)=C\c1ccccc1`: the Potency is > 92 µM.

As for `C=CC(=O)OCC(CO)(COC(=O)C=C)COC(=O)C=C`, the Potency was 1.6 µM (active). Regarding `CCC(C)Nc1ccc(NC(C)CC)cc1` (stereo not given), the Potency is 3.09 µM (active). As for `CCCCCCCC[N+](CCCCCCCC)(CCCCCCCC)CCCCCCCC`, the figure is 7.74 µM (active). Consider `CN1[C@H]2CC(OC(=O)[C@H](CO)c3ccccc3)C[C@H]1[C@H]1O[C@H]12` (stereo not given in full), for which the Potency is > 92 µM. The result for `O=C(/C=C/c1ccc(O)c(O)c1)OC1C[C@](O)(C(=O)O)C[C@@H](O)[C@H]1O` (stereo not given in full) reads > 92 µM; that for `CC(=O)Nc1ccc(C(=O)CCl)cc1`, 2.44 µM (active). For `C=CC(=O)OCCOCCOC(=O)C=C`, the Potency was 7.5 µM (active). As for `O=C=Nc1ccc(Cc2ccc(N=C=O)cc2)cc1`, the figure is > 92 µM; as for `c1cc(OCC2CO2)cc(OCC2CO2)c1` (stereo not given), 41.9 µM (active). Regarding `Cc1cc(O)c(C(C)(C)C)cc1Sc1cc(C(C)(C)C)c(O)cc1C`, the Potency is 16.3 µM (active).

On to `O=C(OCC(COC(=O)c1ccccc1)(COC(=O)c1ccccc1)COC(=O)c1ccccc1)c1ccccc1`, for which the Potency was > 92 µM. The result for `O=C1OC(O)C(C(Cl)Cl)=C1Cl` (stereo not given) reads 21.3 µM (active).

In the case of `ClC1=C(Cl)C(Cl)(Cl)C(Cl)=C1Cl`, the Potency was 1.88 µM (active). On to `C=C(C)c1ccccc1`, for which the Potency was > 92 µM.
